From PubChem BioAssay AID463173 (ICCB-Longwood Screening Facility, Harvard Medical School, 2010)
The campaign covered roughly 52,000 compounds. About 4,300 (8.3%) were called active. This excerpt belongs to a sample that is enriched for actives. A number with no mark means an inactive call. Rule as the data show it: active = survival mostly below about 52% (no sharp cut-off); inactive = mostly above about 56%.

The molecules below were run on DeltatarO mutant (assay: growth inhibition of S. aureus wild type versus tarO mutant, primary screen, teichoic acid synthesis inhibitors, RN4220, OD600 (AID 463173)). Conditions: OD600, 18 h, active compounds read low, screened at 18.75 µg/mL (by protocol).

Compound | survival
Cc1c(CC(=O)NCCc2ccccc2F)c(=O)oc2cc(O)c(Cl)cc12 | 59%
CC1=Nc2cc(C(=O)NCCc3ccc(Cl)cc3)ccc2Sc2ccc(C)cc21 | 56%
CCOC(=O)CC(NC(=O)Cn1nnc(-c2ccc(C(F)(F)F)cc2)n1)c1ccccc1Cl (stereo not drawn) | 73%
CCOC(=O)c1cnc2ccc(OCC)cc2c1NCCN(C)C | 95%
Cn1cc(S(=O)(=O)c2ccccc2)c(=O)c2cc(F)c(N3CCCC3)cc21 | 123%
CCn1c(SCC(=O)Nc2ccccc2C(=O)OC)nc2ccsc2c1=O | 94%
Cc1ccc(N2CC(NC(=O)c3ccccc3C(F)(F)F)CC2=O)cc1C (stereo not drawn) | 55%
O=S(=O)(Nc1cccc(-c2ccc(N3CCCC3)nn2)c1)c1ccc(F)c(C(F)(F)F)c1 | 71%
CC1CCN(c2nc(N3CCCCC3)nc(N3CCCCC3)n2)CC1 | 62%
CCOC(=O)c1cc(OC(=O)c2ccccc2OC)n(-c2ccccc2)n1 | 54%
COc1ccc(CCNC(=O)CCn2c(=O)c3ccccc3n(Cc3ccc(Cl)cc3)c2=O)cc1OC | 119%
Cc1[nH]c2ccc(-c3nnc(SCC(=O)N4CCc5ccccc54)o3)cc2c1C | 84%
CCCCN(C)C(=O)CSc1c2c(nc3ccc(Cl)cc13)CCCC2 | -2% (active)
Cc1ccc(-c2onc(C)c2C)cc1S(=O)(=O)NCc1cccs1 | 91%
CC(=O)c1ccc(NS(=O)(=O)c2cnc(N)nc2)cc1 | 6% (active)
COc1cccc(Cn2nnc(C(=O)Nc3cc(C)ccc3C)c2N)c1 | 100%
COc1ccccc1CNC(=O)c1ccc(CSc2nc3ccncc3n2Cc2ccccc2C)cc1 | 74%
Cc1ccc2cc(CN(Cc3ccccc3)C(=O)C3CC3)c3nnnn3c2c1 | 100%
COc1ccccc1NC(=O)Cn1nc(-c2ccc(C)cc2)c2c(c1=O)CCCC2 | 42%
Cc1cccc(C)c1OCCCCn1c(C2CC(=O)N(c3ccc(F)cc3)C2)nc2ccccc21 (stereo not drawn) | 77%

Compound | survival
COc1ccccc1N1CCN(c2cc(C)nc3nc(-c4ccc(C)cc4)nn23)CC1 | 40% (active)
COc1ccc(NC(=O)CCc2nnc3n(C)c(=O)c4sccc4n23)cc1Cl | 78%
Cc1ccc2c(c1)cc1c(=O)n(CC(=O)N(C)c3ccccc3)nc(C)n12 | 129%
O=C(NC1CCCCC1)N(Cc1nc2ccccc2c(=O)[nH]1)C1CCCC1 | 85%
COc1cc2nc(NCCc3ccc(Cl)cc3)n3nc(-c4ccccc4)nc3c2cc1OC | 51%
COc1ccc(CN2CCN(Cc3cc(=O)oc4cc(C)ccc34)CC2)c(OC)c1OC | 101%
CCOc1ccc(NC(=O)c2cc(S(=O)(=O)NC3CCCC3)ccc2F)cc1 | 86%
Cc1ccc(-c2cc(C(=O)Oc3ccccc3)c3cccc(C)c3n2)cc1 | 50%
COc1ccc(C(=O)Nc2ccccc2-c2nc3ccccc3s2)c(OC)c1 | 102%
Cc1cccc(C)c1NC(=O)c1nc(S(C)(=O)=O)ncc1N(Cc1ccc(C(C)(C)C)cc1)Cc1ccco1 | 49%
CN(C)c1cccc(C(=O)Nc2ccc(-c3nc4ccccc4s3)cc2)c1 | 106%
CCOC(=O)c1cccc(NC(=O)Cn2cnc3nc4c(cc3c2=O)CCCC4)c1 | 94%
CC(=O)N1CCc2cc(Br)cc(S(=O)(=O)CCC(=O)NCCc3ccc(Cl)cc3)c21 | 44% (active)
CCc1ccc(-c2nc(SCC(=O)NCC3CCCO3)c(-c3ccc(C)cc3)[nH]2)cc1 (stereo not drawn) | 103%
CCOc1ccc(Nc2c(S(=O)(=O)c3ccc(Cl)cc3)cnc3ccc(OC)cc23)cc1 | 67%
CCc1nc2ccc(C(=O)NCc3ccc(N(C)C)cc3)cc2nc1CC | 99%
Cc1[nH]c2ccccc2c1C1(O)C(=O)N(Cc2ccccc2)c2ccc(Cl)cc21 (stereo not drawn) | 24% (active)
COC(=O)Cn1c(O)c(N=NC(=O)C2COc3ccccc3O2)c2ccccc21 (stereo not drawn) | 69%
Cc1ccc(C2C=C(c3ccccc3)Nc3nc(NS(C)(=O)=O)nn32)cc1 (stereo not drawn) | 67%
CCOc1ccc(CCNC(=O)CCn2c(=O)c3cccn3c3ccc(F)cc32)cc1OCC | 42% (active)

Compound | survival
CC1CCc2nc3ncn(Cc4ccc(Cl)cc4)c(=O)c3cc2C1 (stereo not drawn) | 85%
Cc1ccc(CCNC(=O)c2ccc3c(c2)N(Cc2cccc(C)c2)C(=O)c2ccccc2S3(=O)=O)cc1 | 72%
Cc1cc(=O)n(Cc2c(F)cccc2Cl)c2c1c(C)nn2-c1cccc(F)c1 | 77%
CCCCCNC(=O)c1ccc2c(c1)nc(C)n2-c1cccc(C)c1 | 0% (active)
Cc1cc(SCCN2CCOCC2)nc2ccccc12 | 68%
Cc1ccc(CCNC(=O)CCSCc2ccccc2Cl)cc1 | 20% (active)
O=C(Nc1ccc(F)cc1)[C@@H](c1ccccc1)N1Cc2ccccc2C1=O | 38% (active)
Cc1cccc(NC(=O)c2ccc(F)c(S(=O)(=O)N3CCN(c4ccc(F)cc4)CC3)c2)c1 | -1% (active)
COc1cc2c(=O)n(Cc3ccccc3Cl)c(=O)n(CC(=O)Nc3ccc(C)c(C)c3)c2cc1OC | 83%
CC(C)c1ccc(NS(=O)(=O)c2ccc3[nH]cc(C(=O)NC4CCCC4)c(=O)c3c2)cc1 | 4% (active)
Cc1nnc(NC(=O)CSc2nc3c([nH]c4ccccc43)c(=O)n2-c2ccc(Cl)cc2)s1 | 73%
CCN(c1ccccc1)S(=O)(=O)c1nnc(NC(=O)COc2ccccc2F)s1 | 31% (active)
CN(C1CCCCC1)S(=O)(=O)c1ccc2c(c1)c(=O)c(C(=O)NCCc1ccccc1)cn2C | 79%
Ic1ccc(Nc2nc3nonc3nc2N/N=C\c2ccco2)cc1 | 53%
N#Cc1ccc(CSCC(=O)NN=C2CCCC2)cc1 | 65%
CC1CN(C(=O)CCC(=O)NCc2ccc(F)cc2)c2cc(Cl)ccc2O1 (stereo not drawn) | 80%
Cc1ccc2nc(Cl)c3cc(C(=O)NC4CCCCCC4)sc3c2c1 | 102%
CCN(CCCNC(=O)c1cc2c(=O)n(CC)c3ccccc3c2s1)Cc1ccccc1 | 101%
